Compound activity as filed in PubChem BioAssay.
Shiga inhibitor = blocks Shiga toxin action in Vero cells; Vero cells, Shiga toxin protein synthesis inhibition reporter; inhibition, % at 38.7 µM; 9.2% of 290,000 active; in the data active = inhibition mostly above about 28%, no sharp cut-off; inactive = mostly below about 43%; also: 0% is about no effect
Pf growth 96h = P. falciparum growth inhibition at 96 hour, primary screen for plastid delayed-death inhibitors; P. falciparum luciferase reporter growth, 96 h; Potency, µM (top dose mostly 28.7 µM), for the others: at the top dose activity change, negative = inhibition, actives largely listed as inhibitors; 6.9% of 320,000 active; also: potency is read from the fitted curve at half-maximal effect; % is scaled to controls: 0 for no effect and ±100 for the full control effect
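Cell-based qHTS: luciferase-tagged P. falciparum in erythrocytes (2% hematocrit, 0.05% parasitemia final) incubated with compounds for 96 hours, 37 C, 5% CO2; luciferase detection reagent then added and luminescence measured.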
Pf growth 48h = P. falciparum growth inhibition at 48 hours (one generation); Potency, µM (titrated, usually from 28.7 µM), without a hit: top-dose activity change, negative = inhibition, actives largely listed as inhibitors; 5.9% of 310,000 active; AID 504832; P. falciparum luciferase growth in erythrocytes, 48 h; also: potency is read from the fitted curve at half-maximal effect; % is scaled to controls: 0 for no effect and ±100 for the full control effect
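Growth was read as firefly luciferase luminescence after a 48 h, 37 C, 5% CO2 exposure of compounds to reporter-bearing P. falciparum cultures (0.1% parasitemia, 2% hematocrit final) in Albumax-supplemented RPMI 1640.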
Cycloheximide cs = counter-screen for Shiga toxin inhibitors: cycloheximide protein synthesis inhibition. cell reporter, cycloheximide protein synthesis inhibition counterscreen. 12% of 300,000 active. max response, %; in the data active = max response mostly above about 13%, no sharp cut-off; inactive = mostly below about 14%; also: read at 38.3 µM for the half of the compounds with a filed dose; 0% is about no effect
MARV entry inh = inhibitors of Marburg virus binding or cell entry; Marburg virus pseudotyped entry inhibition, cell reporter; Potency, µM (doses to about 37.8 µM), without a hit: at the top dose activity change, negative = inhibition, actives largely listed as inhibitors; 1.8% of 300,000 active; calls by dose curve; tested in HEK293 cells; also: potency is read from the fitted curve at half-maximal effect; % is scaled to controls: 0 for no effect and ±100 for the full control effect
Lassa entry inh = Lassa virus entry inhibition; Lassa virus pseudotype entry inhibition, cell reporter; 1.2% of 300,000 active; Potency, µM (titrated, usually from 37.9 µM), for inactives: at the top dose activity change, negative = inhibition, most hits filed as inhibitors; calls by dose curve; tested in HEK293 cells; also: potency is read from the fitted curve at half-maximal effect; % is scaled to controls: 0 for no effect and ±100 for the full control effect; nearly all actives have a fitted effect of over 50% in size
Numbers without * were called inactive; i = inactive; ? = inconclusive; nt = no result given; ! = a repeat was not active; [ ] = remark or other dose. In the library only some 19% were active in any assay of this set; here they are far more common. Unless noted, calls follow the shape of the dose curve; as a rule, active = well fitted inhibition curve with a large enough effect; inconclusive = small, poorly fitted or top-dose-only effect, or another doubt; inactive = no such curve, though single readings can be large or run the other way.

SMILES | Shiga inhibitor | Pf growth 96h | Pf growth 48h | Cycloheximide cs | MARV entry inh | Lassa entry inh
C(=N\Nc1ccccc1)/c1ccc(N2CCOCC2)cc1 | 69* | 106% | -26% | 48* | -1% | -1%
O=C(Cc1ccccc1)NCCSCc1ccc(Cl)cc1 | -3 | 1% | 3% | 0 | -4% | ?
COc1ccc(S(=O)(=O)N2CCCCCC2)cc1NC(=O)c1ccccc1 | 2 | ? | 2% | 2 | ? | -7%
CS(=O)(=O)Nc1ccc(C(=O)Nc2ccc3c(c2)OCCO3)cc1 | 55 | 97% | nt | 25* | ? | ?
COCc1ccc(CN2CCC(n3nccc3NC(=O)CCOc3ccccc3)CC2)o1 | -9 | ? | 0% | -1 | 21% | 2%
Cc1ccc(N2CC(C(=O)OCc3nc(N)nc(Nc4ccccc4C)n3)CC2=O)cc1 (stereo not given) | nt | 3% | 32% | nt | -2%[46.1 µM] | 8%
O=C(Nc1nc(-c2nc3ccccc3s2)cs1)c1ccco1 | 66* | 84% | 100% | 30* | nt | nt
S=C(NCCc1cccc(Cl)c1)NC1CCCCC1 | 77* | 27% | 63% | 59* | ? | 8%[46.1 µM]
COc1cccc(N2CCN(S(=O)(=O)c3ccc4nc(-c5ccccc5)[nH]c4c3)CC2)c1 | -9 | 27% | nt | -2 | 2%[46.1 µM] | -17%
Cc1oc2cc3oc(=O)c(CCC(=O)N4C[C@H]5C[C@@H](C4)c4cccc(=O)n4C5)c(C)c3cc2c1C | -1 | 2.9µM* | ? | -4 | nt | nt
CCOC(=O)C(CC)Sc1ncnc2c1c(-c1ccccc1)cn2-c1ccc(OC)cc1 (stereo not given) | nt | nt | nt | nt | ? | -3%[46.1 µM]
Cc1ccccc1N1C(=O)NC(=O)/C(=C\c2cnn(-c3ccccc3)c2)C1=O | 56* | 8% | 2% | 24* | -2% | 2%
Cc1ccc(C(=O)NCCc2n[nH]c(=S)n2C)cc1 | 37 | 38% | 21% | 1 | nt | nt
CCOc1ccccc1/C=C/c1onc(C)c1S(=O)(=O)N1CCC(C(=O)NC(C)C)CC1 | -1 | 57% | ? | 1 | nt | nt
CC(C1CC1)N(Cc1ccccc1)C(=S)Nc1ccccc1 (stereo not given) | -9 | 53% | 185% | 1 | -1%[46.1 µM] | ?
O=C1NC(c2ccc(Br)cc2)=N/C1=C/c1ccco1 | 63* | ? | 89% | 41* | ? | -16%
Cc1cc2c(C)nc(N/N=C/c3ccc(F)cc3)nc2o1 | 25 | 60% | 46% | 18* | 6% | -3%
O=C(CN1CCS(=O)(=O)CC1)NNC(=O)C1CCCCC1 | 4 | 17% | i | 2 | -8%[46.1 µM] | -12%[46.1 µM]
CN1C(=S)SC(N(O)C(=O)Nc2ccc(Cl)c(Cl)c2)C1(C)C (stereo not given) | -11 | ? | ? | -5 | ? | -24%
COC(=O)c1ccccc1N(C)S(C)(=O)=O | -7 | -1% | -2% | 1 | 0% | 15%
COc1cccc(OC)c1C(=O)NCC12CC3CC(C1)CC(CNC(=O)c1c(OC)cccc1OC)(C3)C2 | 3 | 3.3µM* | 34% | -1 | nt | nt
CC(=O)Nc1ccc(C(=O)OCCC(C)C)cc1 | 84* | -10% | 61% | 24* | ? | 26%
CC(/C=C/c1ccc2c(c1)OCO2)=N\NC(=O)C(O)c1ccccc1 (stereo not given) | 10 | ? | -1% | 6 | -13% | 1%
COc1ccc(CCNc2nc(N3CCOCC3)nc(N3CCOCC3)n2)cc1OC | -2 | 9% | -14% | -1 | 0% | -4%
C#CCOCCOCCOCCNc1nc(N2CCN(C(=O)CCCCCCCCCCNC(=O)[C@@H]([C@H](C)O)n3cc(C)nn3)CC2)nc(N2CCN(C(=O)CCCCCCCCCCNC(=O)[C@@H]([C@H](C)O)n3cc(C)nn3)CC2)n1 | nt | 0.074µM* | 0.1µM* | nt | nt | nt
SMILES | Shiga inhibitor | Pf growth 96h | Pf growth 48h | Cycloheximide cs | MARV entry inh | Lassa entry inh
O=C(Nc1cccc(F)c1)/C(=C/c1ccco1)NC(=O)c1ccco1 | 25 | -26% | -3% | 20* | nt | nt
Oc1ccc(/C=N/Nc2ncnc3c2ncn3Cc2ccccc2)cc1O | 35 | ? | ? | 4 | ? | ?
O=C(N/N=C/c1ccccc1OC(F)F)C1=COCCO1 | 64* | 25% | 0% | 27* | 20%[46.1 µM] | 9%
C=CCSC1=C(C#N)C(c2ccccc2Cl)CC(=O)N1 (stereo not given) | -17 | 3.3µM* | 3% | -3 | 7% | ?
O=C(NC1CCCCCCC1)c1cnccn1 | 26 | -9% | nt | 8 | ? | 2%
COc1ccc(/C=C2/SC(=S)N(CCC(=O)N3CCN(C)CC3)C2=O)cc1 | -6 | -27% | ? | -4 | ? | ?
Cc1cc(OCC(=O)Nc2ccc(CN3CCOCC3)cc2)c2c(C)cc(=O)oc2c1 | -4 | ? | ? | -4 | nt | nt
NC(=S)N/N=C1/CCSc2ccc3ccccc3c21 | -9 | -3% | ? | -2 | ? | -12%
O=C(O)CCCC(=O)Nc1cc([N+](=O)[O-])ccc1O | -2 | 13µM* | 3% | -2 | 19% | -7%
Cc1cccc(NC(=O)CSc2nnc(CNC(=O)c3ccco3)n2C)c1C | nt | ? | 16% | nt | 13% | 7%
Cc1ccc(NC(=S)N2CCN(Cc3ccccc3)CC2)c(C)c1 | 19 | ? | 13% | 7 | 20% | -20%
CC(C)Oc1ccc(S(=O)(=O)N2CCCCC2)cc1NC(=O)CN1CCCC1c1cccs1 (stereo not given) | nt | 4.1µM* | 4.1µM* | nt | nt | nt
O=Cc1cccc(OC(=O)c2ccc(Cl)cc2Cl)c1 | 51 | -21% | nt | 26* | 1% | nt
CCOC(=O)C1(CCc2ccccc2)CCN(Cc2ccc(OC)cc2)CC1 | -10 | ? | ? | -1 | ? | ?
COc1ccccc1N(CC(O)COc1c(C)cc(C)cc1C)S(=O)(=O)c1ccccc1 (stereo not given) | -9 | 13µM* | 12µM* | -3 | ? | ?
CCCn1c(CCC(=O)O)nc2cc(S(=O)(=O)N3CCCC3)ccc21 | -8 | -13% | -4% | -3 | 11%[46.1 µM] | 27%
CCN(CC)c1nc2ccccc2nc1-n1nc(C)cc1C | -5 | nt | ? | -4 | -1% | 18%
COc1nnc(-c2ccc(C(=O)N3C[C@@H]4C[C@H](C3)c3cccc(=O)n3C4)cc2)c2ccccc12 | 17 | 2.6µM* | ? | 1 | ? | 5%
NS(=O)(=O)c1cccc(NC(=O)Cn2nc(C(=O)O)c3ccccc3c2=O)c1 | -10 | 37% | 17% | -2 | 2%[46.1 µM] | 28%[46.1 µM]
